The target of experiment [1] is Cellular tumor antigen p53 (Homo sapiens) (UniProt P04637). The experiment is described as follows: Primary qHTS for small molecule compounds that upregulate eGFP-tagged delta133p53alpha (in N-terminal) cells. (AID 2060322). Also: nearly all actives have a fitted effect of over 75% in size. Also: potency is read from the fitted curve at half-maximal effect.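 As to activation: series mostly up to about 56 µM; 0% = DMSO vehicle and 100% = reference activator.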 The conditions noted are these: NCI-H358 eGFP-delta133p53alpha fluorescence, 24 h; activation: hits give high values. The essentials:
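NCI-H358 cells pre-induced 24 h with 10 ng/ml doxycycline to express N-terminal eGFP-delta133p53alpha, then dosed 24 h at 37C without doxycycline; fixed, Hoechst-stained, GFP intensity by laser scanning cytometry, normalized to DMSO (0%) and 57.5 uM 5-azacytidine (100%).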
Background: qHTS replaces the single test concentration by a dilution series.

Experiment [2] concerns the target Aldehyde dehydrogenase, mitochondrial (Homo sapiens) (UniProt P05091). The experiment is described as follows: qHTS for Inhibitors of the Aldehyde Dehydrogenase Family (ALDH2) Primary screen (AID 2061308).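 Also: plate controls were vehicle for no effect and reference inhibitor for full effect; nearly all actives have a fitted effect of over 55% in size.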
Experiment [3] has as its target Retinaldehyde dehydrogenase 3 (Homo sapiens) (UniProt P47895). The experiment is described as follows: qHTS for Inhibitors of the Aldehyde Dehydrogenase Family (ALDH1A3) Primary screen (AID 2061315).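 Also: plate controls were DMSO vehicle for no effect and reference inhibitor for full effect.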
Experiment [4] is described as follows: BET inhibitor-based combinations targeting novel dependencies in MECOM-rearranged (r) AML: OCI-AML3 cell line (AID 2202232). Also: potency is read from the fitted curve at half-maximal effect; nearly all actives have a fitted effect of over 35% in size. The conditions noted are these: Potency: OCI-AML3 viability. The method, boiled down: (§1)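 A 48 hr incubation preceded viability reading by CellTiter-Glo, with 15 min room-temperature development. Dose series had 11 points; normalization used DMSO and empty wells; AUC was computed and mean-centered per line as Z-AUC.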

A short description of experiment [5]: BET inhibitor-based combinations targeting novel dependencies in MECOM-rearranged (r) AML: UCSD-AML1 cell line (AID 2202235). Also: potency is read from the fitted curve at half-maximal effect; nearly all actives have a fitted effect of over 40% in size. The method, boiled down:
(§2)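 Each compound is tested in an 11-point concentration series against 500 seeded cells/well for 48 hr. The luminescent viability signal is normalized to DMSO and blank wells, then reduced to AUC and a cell-line-centred Z-AUC.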

Experiment [6] in a line: BET inhibitor-based combinations targeting novel dependencies in MECOM-rearranged (r) AML: AML-191 cell line (AID 2202236; also: potency is read from the fitted curve at half-maximal effect; nearly all actives have a fitted effect of over 35% in size). The essentials:
as §1

A short description of experiment [7]: BET inhibitor-based combinations targeting novel dependencies in MECOM-rearranged (r) AML: AML-194 cell line (AID 2202237;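 also: plate controls were vehicle wells for no effect and wells without cells for full effect; nearly all actives have a fitted effect of over 40% in size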). The essentials: as §1
The nature of experiment [8]: BET inhibitor-based combinations targeting novel dependencies in MECOM-rearranged (r) AML: MV-4-11 cell line (AID 2202233). Also: potency is read from the fitted curve at half-maximal effect; nearly all actives have a fitted effect of over 45% in size. The method, boiled down: as §2
Experiment [9] is described as follows: BET inhibitor-based combinations targeting novel dependencies in MECOM-rearranged (r) AML: HNT-34 cell line (AID 2202234). Also: potency is read from the fitted curve at half-maximal effect; nearly all actives have a fitted effect of over 35% in size. The essentials: as §2

Where “and” joins values, the source holds several entries; their conditions need not be identical. Identical values can stand only once. Inconclusive results are not listed. Values without a mark were called inactive. Calls of active or inactive are those of the source. Calls follow the shape of the dose curve; as a rule, active = well fitted curve in the direction sought with a large enough effect; inconclusive = small, poorly fitted or top-dose-only effect, or another doubt; inactive = no such curve, though single readings can be large; an effect the other way counts as inactive or inconclusive.

Cellular tumor antigen p53 (Homo sapiens), sequence (P04637 whole entry, looked up): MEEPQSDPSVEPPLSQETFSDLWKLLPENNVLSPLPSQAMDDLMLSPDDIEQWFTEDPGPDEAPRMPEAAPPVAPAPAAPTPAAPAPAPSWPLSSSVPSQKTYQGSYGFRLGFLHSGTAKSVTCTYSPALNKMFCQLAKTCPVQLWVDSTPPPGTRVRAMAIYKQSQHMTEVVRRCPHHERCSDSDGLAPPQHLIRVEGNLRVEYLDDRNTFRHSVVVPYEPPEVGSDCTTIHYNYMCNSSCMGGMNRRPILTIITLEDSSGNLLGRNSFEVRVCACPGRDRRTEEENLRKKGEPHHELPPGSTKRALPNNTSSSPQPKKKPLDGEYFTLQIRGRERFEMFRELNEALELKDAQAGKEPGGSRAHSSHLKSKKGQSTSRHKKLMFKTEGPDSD

Turning to `Cc1csc(-c2nnc(Nc3ccc(Oc4ncccc4-c4ccnc(N)n4)cc3)c3ccccc23)c1`, the activation in [1] is 19.6%. The Potency result in experiment [2] and in experiment [3] was “inactive” each time. Moreover, the Potency in experiment [4] is 1.86 µM (active); in experiment [5], 0.296 µM (active).

For `COc1nccc(-c2c(-c3ccc(F)cc3)ncn2C2CCC(O)CC2)n1` (stereo not drawn), the activation in experiment [1] is 22% and -24.1%. Also, the Potency entry in experiment [2], in experiment [3] and in experiment [7] was “inactive” throughout. The Potency in [4] and in experiment [6] was 18.6 µM (active) in each case.

Turning to `Cc1c(C(=O)N2CCOc3ccc(-c4ccc(N)nc4)cc3C2)ccc(S(C)(=O)=O)c1F`, the Potency was 26.9 µM (active) in experiment [1], 6.61 µM (active) in [8], 2.95 µM (active) in experiment [9] and 0.742 µM (active) in experiment [5]. Besides, the Potency entry in [2] and in experiment [3] was “inactive” in each case.

On to `CCn1c(C(=O)N(C2CC2)C2CC2)cc2c3c(ncn3C)c(Nc3cc(C)n(C)n3)nc21`, for which the activation in experiment [1] was -29.5%. The Potency result in experiment [2] and in [3] was “inactive” each time. Besides, the Potency was 2.63 µM (active) in [8], 16.6 µM (active) in experiment [9] and 3.32 µM (active) in experiment [5].

These data come from PubChem BioAssay (NCATS).
